Publication PMC4336329 (PLoS ONE, 2015)
Among all 310,000 compounds or so, about 14,000 (4.5%) showed an effect of 50% or more. Effects have a minus sign here. Only a selection was taken, and strong results are over-represented in it overall.

biological target: human ether-à-go-go-related gene (hERG) potassium channel (human, UniProt Q12809); test: primary screen, population patch clamp on CHO cells stably expressing hERG; higher = less effect of the substance
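Note: peak tail current of the secondary pulse compared with the same well before compound.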

human ether-à-go-go-related gene (hERG) potassium channel, sequence (Q12809 whole entry, looked up): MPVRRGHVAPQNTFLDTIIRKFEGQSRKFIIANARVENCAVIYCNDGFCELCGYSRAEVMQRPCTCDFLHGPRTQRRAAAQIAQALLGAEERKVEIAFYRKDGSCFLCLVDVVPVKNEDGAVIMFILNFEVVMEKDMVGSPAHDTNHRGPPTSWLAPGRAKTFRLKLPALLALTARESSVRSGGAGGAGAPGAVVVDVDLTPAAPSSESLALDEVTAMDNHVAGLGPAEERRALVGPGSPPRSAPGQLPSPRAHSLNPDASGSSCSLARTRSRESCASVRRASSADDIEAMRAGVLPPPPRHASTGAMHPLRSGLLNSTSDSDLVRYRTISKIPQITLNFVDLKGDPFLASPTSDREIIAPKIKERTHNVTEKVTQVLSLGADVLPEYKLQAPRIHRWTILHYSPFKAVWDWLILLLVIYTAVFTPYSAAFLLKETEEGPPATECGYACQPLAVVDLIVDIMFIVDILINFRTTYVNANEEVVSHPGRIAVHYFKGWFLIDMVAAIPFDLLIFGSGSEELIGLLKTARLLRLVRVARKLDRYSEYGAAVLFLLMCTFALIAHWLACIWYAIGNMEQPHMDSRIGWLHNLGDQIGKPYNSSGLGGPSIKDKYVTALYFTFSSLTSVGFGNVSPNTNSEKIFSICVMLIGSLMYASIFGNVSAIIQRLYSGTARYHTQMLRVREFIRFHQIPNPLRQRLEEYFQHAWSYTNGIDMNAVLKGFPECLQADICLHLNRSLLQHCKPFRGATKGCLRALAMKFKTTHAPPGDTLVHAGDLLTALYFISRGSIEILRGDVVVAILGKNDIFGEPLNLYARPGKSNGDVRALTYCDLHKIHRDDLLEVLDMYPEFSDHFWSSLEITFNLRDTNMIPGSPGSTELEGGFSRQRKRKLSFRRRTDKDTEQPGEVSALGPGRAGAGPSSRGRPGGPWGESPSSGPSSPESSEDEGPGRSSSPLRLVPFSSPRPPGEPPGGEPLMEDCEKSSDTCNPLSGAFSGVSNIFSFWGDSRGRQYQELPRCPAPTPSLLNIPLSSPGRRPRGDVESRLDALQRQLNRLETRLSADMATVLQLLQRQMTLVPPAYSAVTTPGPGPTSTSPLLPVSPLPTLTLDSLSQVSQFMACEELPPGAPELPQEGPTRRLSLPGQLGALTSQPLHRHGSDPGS

Going from `COC(=O)c1ccc(/C=N\N2CCN(Cc3ccc(C)cc3)CC2)cc1` to `Cc1ccc2oc(C(=O)N3CCN(Cc4ncccc4C)CC3)c(C)c2c1`, the “hERG current change (%, negative = inhibition) at 10uM” value falls from 9.51% to -78.3%.

Compared with `O=C(CCN1C(=O)/C(=C/c2ccccc2F)SC1=S)NCCc1ccc(O)cc1`, `CCOc1cc(CNCCc2ccccc2F)ccc1OC.O=C(O)C(=O)O` is lower in “hERG current change (%, negative = inhibition) at 10uM” value: 14.1% for the first, -42.1% for the second.

First: COC(=O)c1cc(Cl)c(NC(=O)/C=C/c2ccc(Cl)cc2)cc1OC
Second: CN(C)c1ccc(NC(=S)NC(=O)/C=C/c2ccc(Cl)cc2)cc1
The “hERG current change (%, negative = inhibition) at 10uM” value of the first is lower: -15.7% for the first, 2.39% for the second.

First: Fc1ccc(Br)cc1C1C=C(c2ccc(Br)s2)Nc2ncnn21 (stereo not shown)
Second: CC1CCc2cc(F)ccc2N1C(=O)c1ccncc1 (stereo not shown)
The “hERG current change (%, negative = inhibition) at 10uM” value of the first is higher: 9% for the first, 7.7% for the second.

Compared with `COCCCNC(=O)c1ccc(CS(=O)(=O)c2ccccc2C)o1`, `O=C(NCC(=O)N1CCN(c2ccccc2F)CC1)c1ccc(Br)o1` is lower in “hERG current change (%, negative = inhibition) at 10uM” value: 7.74% for the first, -39.1% for the second.

Going from `O=C(NCc1cccnc1)C1c2ccccc2C(=O)N1C1CCCCCC1` (stereo not shown) to `O=C1N(Cc2cccnc2)C[C@@H]2C[C@@H](c3cccc(OC4CCCC4)c3)N3CCC[C@@]123`, the “hERG current change (%, negative = inhibition) at 10uM” value falls from 2.21% to -69.5%.

Compared with `O=C(O)c1cccc2c1NC(C(=O)O)C1CC(Sc3ccccc3[N+](=O)[O-])C(Cl)C21` (stereo not shown), `O=C(Nc1cccnc1)/C(N=Nc1c(Cl)cccc1Cl)=C(\O)c1ccccc1` is higher in “hERG current change (%, negative = inhibition) at 10uM” value: -0.458% for the first, 18.8% for the second.

Going from `Cc1c(C(=O)N2CCN(C(=O)c3ccccc3)CC2)oc2ccc(F)cc12` to `Cc1c(C(=O)N2CCN(CCc3ccccn3)CC2)oc2ccc(F)cc12`, the “hERG current change (%, negative = inhibition) at 10uM” value falls from -44.8% to -72.1%.

Going from `Cc1ccc2c(C)c(C(=O)N3CCN(Cc4ccccn4)CC3)oc2c1C` to `Cc1cc2oc(C(=O)N3CCN(CCc4ccccn4)CC3)c(C)c2cc1C`, the “hERG current change (%, negative = inhibition) at 10uM” value rises from -23.1% to -21.2%.

First: Cc1c(C(=O)N2CCN(CCc3ccccn3)CC2)oc2ccc(Cl)cc12
Second: Cc1c(C(=O)N2CCN(c3ncccn3)CC2)oc2ccc(Cl)cc12
The “hERG current change (%, negative = inhibition) at 10uM” value of the first is lower: -81.1% for the first, -23.3% for the second.

Compared with `Cc1ccc2oc(C(=O)N3CCN(Cc4nccn4C)CC3)c(C)c2c1`, `Cc1ccc2oc(C(=O)N3CCN(CCO)CC3)c(C)c2c1` is higher in “hERG current change (%, negative = inhibition) at 10uM” value: -41.3% for the first, 13.7% for the second.

Compared with `CC(C)CN(C(=O)c1ccc(S(=O)(=O)N2CCCC2)cc1)C1CCS(=O)(=O)C1` (stereo not shown), `Cc1ccc(S(=O)(=O)N[C@H](C(=O)N2CCC(C(=O)N[C@@H](CC(=O)O)C(=O)O)CC2)C(C)C)cc1` is higher in “hERG current change (%, negative = inhibition) at 10uM” value: -3.52% for the first, 24.9% for the second.

First: Cc1cccc(NC(=O)C(=O)NCc2ccc3c(c2)OCO3)c1C
Second: Cc1ccc(Cl)cc1N1CCN(C(=O)CNC(=O)c2ccc(Br)o2)CC1
The “hERG current change (%, negative = inhibition) at 10uM” value of the first is higher: -16.5% for the first, -55.9% for the second.

First: CCN(CC)C(=O)Oc1nnc(SC(C)C)n1-c1ccc(Cl)c(Cl)c1
Second: CCOc1ccc(C(=O)Nn2cnnc2)cc1OCC
The “hERG current change (%, negative = inhibition) at 10uM” value of the first is higher: -7.2% for the first, -70.4% for the second.

First: Cc1ncoc1C(=O)N1CCCC(C(=O)c2cccc(OC(C)C)c2)C1 (stereo not shown)
Second: COc1cccc(CNC(=O)CCC2CCCN(C(=O)CCc3c(C)noc3C)C2)c1 (stereo not shown)
The “hERG current change (%, negative = inhibition) at 10uM” value of the first is higher: 10.3% for the first, -2.56% for the second.

Compared with `Cc1ccc(C)c(C(C)NC(=O)C2CCCO2)c1` (stereo not shown), `O=C(Nc1ccc(Cl)cc1)N1CCN(C(=O)C2CCCO2)CC1` (stereo not shown) is lower in “hERG current change (%, negative = inhibition) at 10uM” value: 17.6% for the first, 14.9% for the second.

Going from `CC(=O)N1CCN(C(=O)CNC(=O)c2ccc(Br)o2)CC1` to `O=C(NCC(=O)N1CCN(c2ccccc2O)CC1)c1ccc(Br)o1`, the “hERG current change (%, negative = inhibition) at 10uM” value falls from 22.2% to -4.93%.

Going from `O=C(NCC(=O)N1CCN(c2ccccc2)CC1)c1ccc(Br)o1` to `O=C(NCC(=O)N1CCN(c2cccc(Cl)c2)CC1)c1ccc(Br)o1`, the “hERG current change (%, negative = inhibition) at 10uM” value falls from -39.9% to -78.4%.

Compared with `Cc1ccc(Cl)cc1N1CCN(C(=O)c2noc(C)c2[N+](=O)[O-])CC1`, `Cc1cc(C(=O)N2CCN(c3cc(Cl)ccc3C)CC2)on1` is lower in “hERG current change (%, negative = inhibition) at 10uM” value: 1.15% for the first, -58.7% for the second.

Going from `Cc1cc(C(=O)N2CCN(c3ccc(F)cc3)CC2)on1` to `CC(C)CCn1nnnc1C(c1ccc(F)cc1)N1CCN(C(=O)c2ccco2)CC1` (stereo not shown), the “hERG current change (%, negative = inhibition) at 10uM” value falls from -14.5% to -38.1%.

Going from `Cc1ccc(CN2CCc3[nH]c(=O)[nH]c(=O)c3C2)cc1` to `Cc1ccc(C(c2nnnn2Cc2cccs2)N2CCN(C(=O)c3ccco3)CC2)cc1` (stereo not shown), the “hERG current change (%, negative = inhibition) at 10uM” value falls from 17.5% to -62.5%.

Going from `S=C(Nc1ccc(Oc2ccc(NC(=S)NC3CCCCC3)cc2)cc1)NC1CCCCC1` to `Cc1cccc(N(C(=O)Cc2cccs2)C(C(=O)NC2CCCC2)c2ccncc2)c1` (stereo not shown), the “hERG current change (%, negative = inhibition) at 10uM” value falls from 17.6% to 8.83%.

Going from `Cc1ccc(C(=O)N2CCN(C(=O)N3CCOCC3)CC2)cc1` to `O=C(c1ccco1)N1CCN(C(c2ccc(F)cc2)c2nnnn2CC2CCCO2)CC1` (stereo not shown), the “hERG current change (%, negative = inhibition) at 10uM” value falls from -5.64% to -13.7%.

Going from `COC(=O)c1ccccc1Oc1nc(Cl)cc(OC)n1` to `COc1ccc(C(=O)Nn2cnnc2)cc1OC`, the “hERG current change (%, negative = inhibition) at 10uM” value rises from -12.1% to 14.6%.

Going from `O=C(NCc1ccco1)C(=O)NCC(c1ccco1)N1CCOCC1` (stereo not shown) to `CC(C)C(c1nnnn1Cc1cccs1)N1CCN(C(=O)c2ccco2)CC1` (stereo not shown), the “hERG current change (%, negative = inhibition) at 10uM” value falls from 13% to -31.6%.

Going from `CC1(C)CC(=O)c2sc(NC(=O)c3ccccc3)nc2C1` to `Cc1ccc2c(CC(=O)Nc3c(C)n(C)n(-c4ccccc4)c3=O)coc2c1`, the “hERG current change (%, negative = inhibition) at 10uM” value falls from 2.82% to -7.21%.

Going from `O=C(COc1cccc2cccnc12)Nc1ccccc1N1CCOCC1` to `O=C1N(Cc2cccnc2)C[C@@H]2C[C@@H](c3cccc(OCc4ccccc4)c3)N3CCC[C@@]123`, the “hERG current change (%, negative = inhibition) at 10uM” value falls from -37.7% to -63.6%.

First: CCCNC(=O)c1ccc(N2CCC3(CC2)CC(c2cccc(Br)c2)=NO3)c(NC(=O)c2c(Cl)cccc2Cl)c1
Second: CN=C(Nc1ccccc1OC)SC1CC(=O)N(c2ccc(C(=O)OC)cc2)C1=O (stereo not shown)
The “hERG current change (%, negative = inhibition) at 10uM” value of the first is higher: 5.92% for the first, -12.5% for the second.

Compared with `COc1ccccc1CCNCc1ccc(OC)c(OCc2ccccc2)c1`, `COc1ccc(CNCCc2ccc(Cl)cc2)cc1OCc1ccccc1` is lower in “hERG current change (%, negative = inhibition) at 10uM” value: -71.9% for the first, -75.6% for the second.

Going from `COc1ccc(CNCCc2ccccc2)cc1OCC(N)=O` to `COc1cc(CNCCc2ccccc2)ccc1OCC(N)=O.Cl`, the “hERG current change (%, negative = inhibition) at 10uM” value falls from -12% to -17.4%.

Compared with `CCOc1cc(CNCc2ccccc2)ccc1OCc1ccc(Cl)cc1.Cl`, `O=c1cc(-c2ccccc2)cc(-c2ccccc2)n1CCO` is higher in “hERG current change (%, negative = inhibition) at 10uM” value: -33.1% for the first, -21.5% for the second.

First: O=C(O)C(=O)O.c1ccc(CNC2=NCCCC2)cc1
Second: CC(C)(C)NC(=S)NNC(=O)[C@H]1C[C@@H]1c1ccccc1
The “hERG current change (%, negative = inhibition) at 10uM” value of the first is lower: 1.76% for the first, 11% for the second.

Compared with `COc1ccccc1CCC(=O)Nc1ccc(S(=O)(=O)Nc2cc(C)nc(C)n2)cc1`, `COc1ccc(CCNS(=O)(=O)c2ccc3oc(C(=O)O)c(C)c3c2)cc1OC` is lower in “hERG current change (%, negative = inhibition) at 10uM” value: 12% for the first, 0.0936% for the second.

Going from `COc1ccccc1-n1ccnc1SCC(=O)NC(C)(C)C` to `COc1ccccc1CN1C[C@@H]2C[C@@H](c3cccc(C)c3)N3CCC[C@@]23C1=O`, the “hERG current change (%, negative = inhibition) at 10uM” value falls from 13.3% to -37%.

Going from `CNC(=O)c1csc(Cc2c(Cl)sc3ccc(Cl)cc23)n1` to `CNC(=O)NNC(=O)c1csc(Cc2c(Cl)sc3ccc(Cl)cc23)n1`, the “hERG current change (%, negative = inhibition) at 10uM” value falls from -2.3% to -52.1%.

Going from `CC(=O)NNC(=O)c1csc(Cc2c(Cl)sc3ccc(Cl)cc23)n1` to `CCCCc1nnc(NC(=O)CSCc2cc(=O)n3cc(C)sc3n2)s1`, the “hERG current change (%, negative = inhibition) at 10uM” value rises from -19.6% to 5.31%.

Compared with `O=C(Nc1cccnc1)/C(N=Nc1cccnc1)=C(\O)c1ccccc1`, `O=C(Nc1cccnc1)/C(N=Nc1ccc(Cl)c(C(F)(F)F)c1)=C(\O)c1ccccc1` is higher in “hERG current change (%, negative = inhibition) at 10uM” value: -53% for the first, 29.3% for the second.

Compared with `CCOC(=O)C(NC(=O)Nc1ccc(C(N)=O)cc1)(c1ccccc1)C(F)(F)F` (stereo not shown), `Cc1cccc(-n2c(SCc3cc(=O)n4ccsc4n3)nc3ccccc3c2=O)c1` is higher in “hERG current change (%, negative = inhibition) at 10uM” value: -14.6% for the first, -5.76% for the second.

First: Cc1cc(/C=N/n2cnnc2)c(C)n1-c1cccc(Cl)c1
Second: CCOc1cc(C(=O)Nn2cnnc2)cc(OCC)c1OCC
The “hERG current change (%, negative = inhibition) at 10uM” value of the first is lower: -22.2% for the first, 13.8% for the second.

Compared with `Cl.O=C(c1ccco1)N1CCN(C(c2ccc(F)cc2)c2nnnn2Cc2cccs2)CC1` (stereo not shown), `O=C(c1ccco1)N1CCN(C(c2ccccc2)c2nnnn2Cc2cccs2)CC1` (stereo not shown) is higher in “hERG current change (%, negative = inhibition) at 10uM” value: -57% for the first, -38.9% for the second.

Compared with `O=C1N(Cc2cccnc2)C[C@@H]2C[C@@H](c3cccc(Oc4ccccc4)c3)N3CCC[C@@]123`, `COc1ccccc1CN1C[C@@H]2C[C@@H](c3cccc(O)c3)N3CCC[C@@]23C1=O` is higher in “hERG current change (%, negative = inhibition) at 10uM” value: -59.4% for the first, -33.6% for the second.

First: O=C(CCN1CCCC1=O)NC1CCCc2c1cnn2-c1ccc(F)cc1F (stereo not shown)
Second: CCOC(=O)N1CCC(NS(=O)(=O)c2ccc3c(c2)CCN3C(C)=O)CC1
The “hERG current change (%, negative = inhibition) at 10uM” value of the first is lower: -2.54% for the first, -0.517% for the second.

With `CC(C)C(C(=O)NC(C)(C)C)N(CCN1CCOCC1)C(=O)CNS(=O)(=O)c1ccccc1` (stereo not shown) the “hERG current change (%, negative = inhibition) at 10uM” value was 0.875%.
